From PubChem
TDP-43 rescue: inhibitors of TDP-43 toxicity in yeast; 45,000 compounds, 0.45% hits; AID 1347073; Potency, µM (series often up to 46.1 µM), most hits filed as activators; yeast TDP-43 toxicity rescue, BacTiter-Glo growth, 24 h; active = well fitted activation curve with a large enough effect; note: nearly all actives have a fitted effect of over 55% in size
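TDP-43-expressing yeast, pregrown in raffinose, seeded at OD600 0.02 in galactose medium with compound for 24 hr at 30 deg C. Growth read by BacTiter-Glo luminescence, so rescue of toxicity appears as activation.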
Hits are given with their value; i = inactive. Only a selection was taken, and hits are over-represented in it overall.

SMILES	TDP-43 rescue
COc1ccc(N2CCN(c3oc(/C=C/c4ccccc4OC)nc3C#N)CC2)cc1	i
COc1ccc(S(=O)(=O)Nc2cc(C(=O)NCCCN3CCOCC3)ccc2N2CCOCC2)cc1	i
O=S(=O)(NCc1csc(-c2ccccc2)n1)c1ccccc1	i
S=C(NCc1ccccc1)NCc1ccc(CNC(=S)NCc2ccccc2)cc1	i
O=C(Nc1cc(Cl)ccc1Cl)C1Cc2ccccc2O/C1=N\O (configuration not stated)	11µM
CCCCOc1cccc(C(=O)N(Cc2cccs2)c2ccc(OC)cc2)c1	i
CC(=O)N1CCN(C(=O)C2CCN(S(=O)(=O)c3ccccc3C(F)(F)F)CC2)CC1	i
O=C(COC(=O)CCSc1ccc(Cl)cc1)Nc1ccc(F)cc1	11.2µM
COc1ccccc1-n1c(/C=C/c2c(C)n(C)c3ccccc23)nc2ccccc2c1=O	i
Cc1ccc(NCc2cccn2-c2nnc(N3CCC(C(=O)NCc4ccc(F)cc4)CC3)s2)cc1	i
COC(=O)c1ccc(NC(=O)N2CCc3c([nH]c4ccccc34)C2c2ccc(C)cc2)cc1 (configuration not stated)	i
CC(C)(C)C(=O)Cn1c(=O)n(CCCCCC(=O)NCc2ccc3c(c2)OCO3)c(=O)c2sccc21	i
O=C(CCCOc1ccc(Br)cc1)NCCc1ccc(OC(F)F)cc1	i
CC(=O)N1CCN(c2ccc(NC(=O)c3cccc(Cl)c3)cc2)CC1	i
COc1nc(Nc2ccc([N+](=O)[O-])cc2)nc(NC2CCCCC2)n1	16µM
COc1ccc(CNC(=O)CSc2cc(=O)n(C)c3ccccc23)cc1	i
C=CCSc1nc(C)cc2c1C(=O)OC2	10µM
COc1cc(NC(=O)c2ccc(-c3c(C)noc3C)c3ccoc23)cc(OC)c1OC	i
CCc1sc(C(=O)Nc2ccc3nc(C)sc3c2)cc1C	11µM
Cc1c(OCC(N)=O)ccc2c(-c3ccccc3)cc(=O)oc12	i
CCNC(=S)Nc1ccc(Cl)cc1	i
Cc1cc2c(c(N3CCOCC3)n1)C(=O)OC2	i
COc1ccc(/C=N/NC(=O)Cn2cnc3c2c(=O)n(C)c(=O)n3C)cc1	i
CN(C)C(=O)c1ccc2c(c1[N+](=O)[O-])C(=O)c1ccccc1C2=O	10µM
Cc1cc(C)cc(C(=O)Nc2nc3ccccc3[nH]2)c1	i
SMILES	TDP-43 rescue
Cc1ccc(CN(C(=O)COc2ccc(Cl)cc2Cl)C2CCS(=O)(=O)C2)o1 (configuration not stated)	i
CCCCCOc1ccccc1CN1C(=O)C(=O)c2cc(C)ccc21	i
CCOc1ccc(N2CCc3c(C)nc(SC)nc32)cc1	i
Cn1nnnc1N=N/C(=N/Nc1ccccc1)c1ccccc1	6.3µM
Nc1c(O)ccc2c1C(=O)c1ccccc1C2=O	i
O=C(Cn1c(=O)c2sccc2n(CC(=O)Nc2ccc(Cl)cc2Cl)c1=O)NCCc1ccccc1	i
COc1ccc(NC(=O)CCS(=O)(=O)c2ccc3c(c2)n(C)c(=O)c(=O)n3C)cc1Cl	i
COc1ccc(N2CC(NC(=O)COc3ccc(F)cc3)CC2=O)cc1OC (configuration not stated)	i
CCCSc1ncc(Cl)c(C(=O)Nc2c(C(=O)Nc3ccc(C)cc3)oc3ccccc23)n1	i
CC(=O)Nc1ccc(NC(=O)CCc2c(C)nc3c(c(C)nn3-c3ccc(C)cc3)c2C)cc1	i
COc1ccc(C)cc1Nc1nc(-c2c[nH]c3ccccc23)cs1	i
COc1cccc(C(=O)NCCCNC(=O)c2ccccn2)c1	i
COc1ccc(C)cc1NC(=O)c1cc2c(s1)-c1ccccc1SC2	i
CCN(CC)CCNC(=O)Nc1ccc2c(c1)N(Cc1ccccc1)C(=O)c1ccccc1S2	i
CCCOc1ccc(CNC(=O)c2ccc3c(c2)N(Cc2ccccc2)CCS3)cc1	i
Cc1cccc(CSCCNC(=O)CN(c2ccccc2)S(=O)(=O)N(C)C)c1	i
CC(O)(c1cccc(F)c1)c1nc(-c2ccncc2)cs1 (configuration not stated)	i
COc1ccccc1NC(=O)N1CC=C(c2c[nH]c3ccccc23)CC1	i
COc1cccc2c1O/C(=N\O)C(C(=O)Nc1cccc(C)c1C)C2 (configuration not stated)	i
O=C(c1cccc([N+](=O)[O-])c1)c1ccc2c(c1)OCCOCCOCCO2	i
C=C(C)CSc1nc2sc3c(c2c(=O)n1Cc1ccccc1)CC(C)(CC)OC3 (configuration not stated)	i
CC(C)CNC(=O)COc1ccccc1[N+](=O)[O-]	i
CCOc1cc(-c2nc(C)c(C(C)=O)n2O)ccc1OCC(=O)Nc1ccccc1	11µM
CC(C)CCN1C(=O)c2ccccc2CC1(C)C(=O)NC1CCCCC1 (configuration not stated)	i
COc1ccccc1OCCn1c(COc2cc(C)ccc2C)nc2ccccc21	i
SMILES	TDP-43 rescue
CCOc1ccc(S(=O)(=O)Nc2ccc3c(c2)c(C(C)=O)c(C)n3S(=O)(=O)c2ccc(OCC)cc2)cc1	i
N#Cc1ccccc1NC(=O)CSc1nnc(N)s1	i
CC1(c2cccc(Br)c2)NC(=O)N(CC(=O)Nc2ccc(F)cc2)C1=O (configuration not stated)	i
CCc1c(C)c2ccc(O)c(CN3CCN(c4ccccc4)CC3)c2oc1=O	i
COc1cc(Cl)c(NC(=O)CN2C(=O)c3cccnc3Sc3ccccc32)c(OC)c1	i
COc1cc2c(cc1NC(=O)COc1cc(C)ccc1C)oc1ccccc12	i
O=C(NC1CCCCCC1)C(Cc1ccccc1)n1cccc1 (configuration not stated)	i
CC(=O)c1ccc2c(c1)OCCOCCOc1ccccc1OCCOCCO2	15.8µM
Cc1ccc(NC(=O)CSc2nnc(-c3cccs3)o2)cc1S(=O)(=O)N1CCCCC1	i
COc1ccc2c(Sc3ccccc3)c(C(=O)NCCCN3CCCCC3)[nH]c2c1	i
NC(=O)c1ccc2c(c1)OCCO2	i
CC(C)Sc1nc2sc3c(c2c(=O)n1Cc1ccccc1)CCCC3	i
CN(Cc1ccccc1)c1oc(-c2ccco2)nc1C#N	14µM
Cc1nn(-c2ccccc2)c(N)c1Sc1ccc([N+](=O)[O-])cc1	14µM
Cc1ccc2c(COC(=O)c3ccccc3Cl)cc(=O)oc2c1	i
CCOC(=O)c1c(NC(C)=O)c2c3c(sc2n1Cc1nc(-c2ccccc2Cl)oc1C)CCCC3	i
CCc1ccc(CNc2ncc(-c3cccc(OC)c3)n2C)cc1	i
Cc1cccc(Nc2nnc(SCC(=O)Nc3ccccc3[N+](=O)[O-])s2)c1C	18µM
O=C(Nc1ccccc1Cl)C1C2CCCCC21 (configuration not stated)	i
Cc1ccc(Cl)cc1NC(=O)Cn1c(=O)n(CCC(=O)NCc2ccc3c(c2)OCO3)c(=O)c2sccc21	i
CCOc1ccccc1NC(=O)Cn1cnc2c1c(=O)n(C)c(=O)n2C	i
CN(Cc1ccccc1)c1ccc(C(=O)O)cc1[N+](=O)[O-]	16µM
CCOc1ccc(CCNCc2c(C(=O)O)n(Cc3ccc(C)cc3)c3cc(OC)ccc23)cc1	i
NS(=O)(=O)c1ccc(CCNC(=O)CSc2ncnc3ccccc23)cc1	i
C/C(=N\Nc1ccc(C(=O)O)cc1)c1ccc2c(c1)Nc1ccccc1S2	11.2µM
CCOc1ccc(NC(=O)CNC(=O)COc2ccccc2)cc1	i
CC(CN1CCOCC1)OC(=O)c1ccc(Br)cc1 (configuration not stated)	15.8µM
O=C(COC(=O)c1c(Cl)ccc(Cl)c1Cl)NCC1CCCO1 (configuration not stated)	14µM
Cc1csc(NC(=S)NC(=O)c2ccccc2)n1	i
